Among the data in PubChem BioAssay (NCATS) are Potency, outcome and activity change, negative = inhibition values, retold here.

Results filed as inconclusive are left out. Values without a mark were called inactive. Activity calls are given as the source filed them. Unless noted, calls come from the whole dose curve; as a rule, active = well fitted curve in the direction sought with a large enough effect; inconclusive = small, poorly fitted or top-dose-only effect, or another doubt; inactive = no such curve, though single readings can be large; an effect the other way counts as inactive or inconclusive.

Assay [1] has as its target Cytochrome P450 2C19 (Homo sapiens) (UniProt P33261). Put plainly: qHTS Assay for Inhibitors and Substrates of Cytochrome P450 2C19 (AID 899). Note: nearly all actives have a fitted effect of over 60% in size. Note: potency is the fitted concentration of half-maximal effect. In short, it runs like this:
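Signal comes from luciferase acting on luciferin released by CYP2C19-mediated hydroxylation of Luciferin-H EGE, 10uM (KM). Assay mix: 5nM enzyme, 50mM KPO4; 60 min at 37C with NADPH regeneration. Data normalized against 57uM ketoconazole.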
(In general: qHTS replaces the single test concentration by a dilution series.)

The nature of assay [2]: qHTS Assay for Identification of Small Molecule Agonists for Hypoxia Response Element Signaling Pathway (AID 914; active = well fitted activation curve with a large enough effect in the signal ratio, with a control signal flat, not every such curve was filed as active; the % refers to the signal ratio; note: potency is the fitted concentration of half-maximal effect). The note with it: ME-180 (cervical carcinoma) HRE-bla reporter, beta-lactamase ratio, CoCl2, 17 h; activation: stronger effect = higher value. In short, it runs like this: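 Cells were plated overnight, pin-dosed with compound in a titration series, co-stimulated with EC50 CoCl2 and incubated 17 hours at 37 degrees Celsius. CCF4 substrate was then loaded, and AC50 values came from the 460nm/530nm ratio.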

For assay [3], the target named is Cytochrome P450 2C9 (Homo sapiens) (UniProt P11712). Put plainly: qHTS Assay for Inhibitors and Substrates of Cytochrome P450 2C9 (AID 883). For activity change, negative = inhibition: % is set by controls: 0 for no effect and ±100 for the full control effect. Note: nearly all actives have a fitted effect of over 60% in size. Note: potency is the fitted concentration of half-maximal effect. In short, it runs like this:
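Signal: luciferase luminescence reporting luciferin produced by CYP2C9. Conditions: 10nM enzyme, Luciferin-H 100uM at KM, 25mM KPO4, 37C, 60 min NADPH-driven reaction. Reference: 57uM sulphaphenazole as 100% inhibition.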

Assay [4] has as its target ATP-dependent 6-phosphofructokinase (Trypanosoma brucei brucei) (UniProt O15648). Put plainly: qHTS Assay to Find Inhibitors of T. brucei phosphofructokinase: hit validation (AID 492961).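 Note: luminescence reports ADP formed as PFK phosphorylates fructose-6-phosphate with ATP; % is set by controls: 0 for no effect and ±100 for the full control effect.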 In short, it runs like this: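 Inhibition of parasite PFK is measured as reduced ADP formation, quantified via luciferase after ATP depletion. Assay used 0.1 mM ATP, 0.5 mM F6P, 1.25 nM enzyme, 45 min incubation.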

For another assay, the system named is ATS189. Put plainly: qHTS profiling for inhibitors of Plasmodium falciparum proliferation (AID 504749). Note: nearly all actives have a fitted effect of over 60% in size. Note: potency is the fitted concentration of half-maximal effect. The settings on record: P. falciparum in erythrocytes, SYBR Green DNA, 72 h; series mostly up to 12.8 µM. In short, it runs like this: (§1)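 P. falciparum-infected erythrocytes (0.3% parasitemia, 2.5% hematocrit) incubated with compound 72 h at 37 C, 5% CO2. Parasite DNA detected by SYBR Green after lysis, overnight at room temperature; normalised to 0.29 uM artemisinin and DMSO.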

Another assay has as its system CP185. Described as above. The note with it: P. falciparum in erythrocytes, SYBR Green DNA, 72 h; series mostly up to 12.8 µM. In short, it runs like this:
as §1

For a further assay, the system named is CP201. The assay is described as above. The settings on record: P. falciparum in erythrocytes, SYBR Green DNA, 72 h; series mostly up to 12.8 µM. In short, it runs like this:
as §1

The test system of a further assay is CP238. The description is as above. The settings on record: P. falciparum in erythrocytes, SYBR Green DNA, 72 h; series mostly up to 12.8 µM. In short, it runs like this: as §1
The next assay relates to CP305. The assay is described as above. The settings on record: P. falciparum in erythrocytes, SYBR Green DNA, 72 h; series mostly up to 12.8 µM. In short, it runs like this:
as §1

The next assay has as its system CP335. Described as above. The note with it: P. falciparum in erythrocytes, SYBR Green DNA, 72 h; series mostly up to 12.8 µM. In short, it runs like this:
as §1

A further assay has as its system DFO2036. Described as above. The settings on record: P. falciparum in erythrocytes, SYBR Green DNA, 72 h; series mostly up to 12.8 µM. In short, it runs like this:
as §1

In a further assay the test system is HB3. Described as above. The settings on record: P. falciparum in erythrocytes, SYBR Green DNA, 72 h; series mostly up to 12.8 µM. In short, it runs like this:
as §1

The next assay has as its system PC49. The assay is described as above. The settings on record: P. falciparum in erythrocytes, SYBR Green DNA, 72 h; series mostly up to 12.8 µM. In short, it runs like this: as §1
In a further assay the test system is TAB109. The assay is described as above. The settings on record: P. falciparum in erythrocytes, SYBR Green DNA, 72 h; series mostly up to 12.8 µM. In short, it runs like this:
as §1

A further assay relates to TAB113. The description is as above. The settings on record: P. falciparum in erythrocytes, SYBR Green DNA, 72 h; series mostly up to 12.8 µM. In short, it runs like this: as §1
Assay [5] deals with Cytochrome P450 2D6 (Homo sapiens) (UniProt P10635). Put plainly: qHTS Assay for Inhibitors and Substrates of Cytochrome P450 2D6 (AID 891).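 For activity change, negative = inhibition: luciferin methyl ether substrate demethylated by CYP2D6 with NADPH regeneration; % is set by controls: 0 for no effect and ±100 for the full control effect.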 Note: nearly all actives have a fitted effect of over 60% in size. Note: potency is the fitted concentration of half-maximal effect. In short, it runs like this: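 Human CYP2D6 (5 nM) with 30 uM Luciferin-ME EGE (at Km) in 100 mM KPO4, compound preincubated 10 min, then NADPH regeneration system for 60 min at room temperature. Luciferin read by luminescence; normalized to 1.43 uM quinidine.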

Assay [6] shares this target. Nature of the assay: Cytochrome P450 family 2 subfamily D member 6 (CYP2D6) small molecule antagonists: luciferase biochemical (cell-free) qHTS assay (AID 1645840; active = well fitted curve in the direction sought with a large enough effect in the repeat runs; an effect the other way counts as inactive or inconclusive; note: % is set by controls: 0 for no effect and ±100 for the full control effect; nearly all actives have a fitted effect of over 55% in size). In short, it runs like this:
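P450-Glo luminescent screen: recombinant CYP2D6 enzyme–proluciferin substrate mix preincubated with compound 10 min at room temperature, then NADPH regeneration added for 1 h at room temperature. Detection reagent added for 20 min; luciferin light read as relative luminescence units.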

In assay [7] the target is Dual specificity protein kinase CLK4 (Homo sapiens) (UniProt Q9HAZ1). Put plainly: qHTS Assay for Inhibitors of CDC-like Kinase 4 (Kinase-Glo Assay) (AID 1770). Note: nearly all actives have a fitted effect of over 65% in size. Note: potency is the fitted concentration of half-maximal effect. In short, it runs like this:
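25 nM Clk4 with 100 uM RS repeat peptide and 1 uM ATP (final) in Tris pH7.5, 10 mM MgCl2, 4.5 h at room temperature. Remaining ATP measured by Kinase-Glo luciferase luminescence.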

The target is the same in assay [8]. Put plainly: qHTS Assay for Inhibitors of CDC-like Kinase 4 (ADP-Glo Assay) (AID 1771). For activity change, negative = inhibition: % is set by controls: 0 for no effect and ±100 for the full control effect. Note: nearly all actives have a fitted effect of over 70% in size. Note: potency is the fitted concentration of half-maximal effect. In short, it runs like this:
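25 nM Clk4 with 100 uM RS repeat peptide and 1 uM ATP (final) in buffer with 2 mM MgCl2, 0.5 mM EGTA, 2.5 mM DTT, 0.01% Triton X-100; 1 h at room temperature; ADP-Glo luminescence for ADP formed.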

Assay [9] concerns the target Rap guanine nucleotide exchange factor 3 (Homo sapiens) (UniProt O95398). Nature of the assay: Counterscreen qHTS for antagonist of cAMP-regulated guanine nucleotide exchange factor 3 (EPAC1) (AID 1645888).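 Note: fluorescence loss as bound BODIPY-GDP is released from Rap1B; % of control where 0% means no effect.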 In short, it runs like this:
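Rap1B–BODIPY-GDP (250 nM) with 50 uM GDP; compounds pin-transferred to 9.74 nM–152 uM final (activator) or from 7.32 nM upwards (inhibitor). Fluorescence Ex/Em 480/540 nm read at 5 and 30 min, then after adding cAMP or buffer, at room temperature.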
Background: A counterscreen serves to expose hits that act by an unwanted route or on another target.

Sequence of Cytochrome P450 2D6 (Homo sapiens) (P10635 whole entry, looked up): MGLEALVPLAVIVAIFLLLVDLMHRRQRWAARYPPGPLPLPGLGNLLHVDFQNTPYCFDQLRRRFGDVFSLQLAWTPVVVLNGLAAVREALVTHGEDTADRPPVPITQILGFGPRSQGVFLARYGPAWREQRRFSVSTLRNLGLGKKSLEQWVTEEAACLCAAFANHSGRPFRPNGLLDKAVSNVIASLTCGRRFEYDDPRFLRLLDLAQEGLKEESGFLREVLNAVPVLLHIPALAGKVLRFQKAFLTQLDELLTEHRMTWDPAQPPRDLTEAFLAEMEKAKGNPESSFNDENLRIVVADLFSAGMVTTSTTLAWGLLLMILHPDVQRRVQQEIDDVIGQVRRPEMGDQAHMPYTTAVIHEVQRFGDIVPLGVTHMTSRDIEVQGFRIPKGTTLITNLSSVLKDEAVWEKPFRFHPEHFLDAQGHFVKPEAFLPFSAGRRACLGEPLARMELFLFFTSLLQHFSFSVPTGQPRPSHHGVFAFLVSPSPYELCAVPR
Sequence of Cytochrome P450 2C19 (Homo sapiens) (P33261 whole entry, looked up): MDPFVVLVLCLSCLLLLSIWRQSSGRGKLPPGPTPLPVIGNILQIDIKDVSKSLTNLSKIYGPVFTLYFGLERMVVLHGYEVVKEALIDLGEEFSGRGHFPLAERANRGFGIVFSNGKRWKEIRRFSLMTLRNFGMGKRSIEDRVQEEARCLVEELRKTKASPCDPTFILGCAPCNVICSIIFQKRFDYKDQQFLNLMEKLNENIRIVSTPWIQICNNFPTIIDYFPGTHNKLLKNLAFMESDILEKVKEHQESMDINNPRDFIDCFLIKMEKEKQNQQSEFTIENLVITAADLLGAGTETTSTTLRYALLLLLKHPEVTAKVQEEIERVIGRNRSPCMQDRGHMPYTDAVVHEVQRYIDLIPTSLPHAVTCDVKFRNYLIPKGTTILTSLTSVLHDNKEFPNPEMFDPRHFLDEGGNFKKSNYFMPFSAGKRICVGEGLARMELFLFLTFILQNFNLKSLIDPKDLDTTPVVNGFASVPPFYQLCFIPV
Sequence of Rap guanine nucleotide exchange factor 3 (Homo sapiens) (O95398 whole entry, looked up): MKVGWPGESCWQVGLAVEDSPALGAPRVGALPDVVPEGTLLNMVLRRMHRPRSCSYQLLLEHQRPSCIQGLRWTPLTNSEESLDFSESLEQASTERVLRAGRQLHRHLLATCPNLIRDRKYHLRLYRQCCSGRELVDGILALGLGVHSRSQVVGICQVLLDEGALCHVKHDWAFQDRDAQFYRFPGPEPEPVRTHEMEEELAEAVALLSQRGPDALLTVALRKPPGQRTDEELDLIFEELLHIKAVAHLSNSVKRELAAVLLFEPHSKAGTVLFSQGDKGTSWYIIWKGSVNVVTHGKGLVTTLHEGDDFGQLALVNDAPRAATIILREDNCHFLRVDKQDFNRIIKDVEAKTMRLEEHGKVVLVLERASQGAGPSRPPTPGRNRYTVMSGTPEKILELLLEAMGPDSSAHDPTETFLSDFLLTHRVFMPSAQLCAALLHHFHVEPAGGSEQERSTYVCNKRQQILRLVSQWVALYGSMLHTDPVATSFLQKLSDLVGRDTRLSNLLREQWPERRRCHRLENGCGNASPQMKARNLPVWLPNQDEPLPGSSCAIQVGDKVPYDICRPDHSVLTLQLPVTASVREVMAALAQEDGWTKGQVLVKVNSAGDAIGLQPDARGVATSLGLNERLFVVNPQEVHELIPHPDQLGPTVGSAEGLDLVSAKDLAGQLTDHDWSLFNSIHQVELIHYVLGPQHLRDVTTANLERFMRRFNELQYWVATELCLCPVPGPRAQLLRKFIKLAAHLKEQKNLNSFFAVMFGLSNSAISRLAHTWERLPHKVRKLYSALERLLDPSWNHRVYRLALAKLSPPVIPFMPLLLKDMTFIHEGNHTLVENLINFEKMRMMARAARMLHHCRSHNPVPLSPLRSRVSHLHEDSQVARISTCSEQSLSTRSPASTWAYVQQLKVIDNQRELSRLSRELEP
Sequence of Dual specificity protein kinase CLK4 (Homo sapiens) (Q9HAZ1 whole entry, looked up): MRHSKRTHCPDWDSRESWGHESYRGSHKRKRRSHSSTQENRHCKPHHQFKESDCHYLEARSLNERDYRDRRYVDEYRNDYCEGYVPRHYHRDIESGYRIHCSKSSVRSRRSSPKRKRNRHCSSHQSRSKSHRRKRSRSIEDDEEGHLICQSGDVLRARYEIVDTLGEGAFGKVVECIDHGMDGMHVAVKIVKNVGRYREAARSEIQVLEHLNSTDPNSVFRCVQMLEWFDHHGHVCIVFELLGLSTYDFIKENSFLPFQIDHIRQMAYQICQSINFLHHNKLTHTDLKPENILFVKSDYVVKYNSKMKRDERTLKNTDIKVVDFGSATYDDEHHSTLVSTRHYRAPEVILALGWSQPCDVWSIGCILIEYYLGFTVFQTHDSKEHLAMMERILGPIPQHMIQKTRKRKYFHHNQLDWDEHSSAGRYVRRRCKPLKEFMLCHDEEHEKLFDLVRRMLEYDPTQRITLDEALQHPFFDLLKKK
Sequence of Cytochrome P450 2C9 (Homo sapiens) (P11712 whole entry, looked up): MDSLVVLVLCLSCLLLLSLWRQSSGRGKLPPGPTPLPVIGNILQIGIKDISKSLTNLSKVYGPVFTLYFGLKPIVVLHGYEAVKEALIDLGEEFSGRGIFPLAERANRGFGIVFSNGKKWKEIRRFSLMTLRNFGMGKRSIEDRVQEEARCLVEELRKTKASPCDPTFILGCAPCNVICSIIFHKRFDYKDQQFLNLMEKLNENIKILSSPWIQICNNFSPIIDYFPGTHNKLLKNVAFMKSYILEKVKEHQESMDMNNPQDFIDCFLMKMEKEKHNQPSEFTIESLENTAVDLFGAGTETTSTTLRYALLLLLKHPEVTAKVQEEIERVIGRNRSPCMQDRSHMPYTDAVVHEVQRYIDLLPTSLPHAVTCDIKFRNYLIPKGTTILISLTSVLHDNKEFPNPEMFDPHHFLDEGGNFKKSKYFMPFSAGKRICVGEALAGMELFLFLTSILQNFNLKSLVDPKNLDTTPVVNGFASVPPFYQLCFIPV
Sequence of ATP-dependent 6-phosphofructokinase (Trypanosoma brucei brucei) (O15648 whole entry, looked up): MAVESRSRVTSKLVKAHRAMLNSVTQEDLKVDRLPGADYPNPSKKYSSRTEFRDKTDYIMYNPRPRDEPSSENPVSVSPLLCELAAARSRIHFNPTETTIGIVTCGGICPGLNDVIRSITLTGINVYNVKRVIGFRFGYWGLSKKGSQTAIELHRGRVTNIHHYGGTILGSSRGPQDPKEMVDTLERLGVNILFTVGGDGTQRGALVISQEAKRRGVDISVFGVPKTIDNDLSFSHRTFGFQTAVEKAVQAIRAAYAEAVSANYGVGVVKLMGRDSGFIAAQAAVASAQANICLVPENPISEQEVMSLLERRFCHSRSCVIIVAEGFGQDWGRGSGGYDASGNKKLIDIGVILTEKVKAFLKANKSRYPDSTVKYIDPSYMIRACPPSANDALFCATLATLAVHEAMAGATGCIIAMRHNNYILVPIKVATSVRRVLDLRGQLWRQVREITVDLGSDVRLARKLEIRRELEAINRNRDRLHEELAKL

Turning to `CCNc1ncc2ncc(=O)n(CCc3ccccc3)c2n1`, in assay [1], the Potency was 0.631 µM (active).

Consider `COc1ccc(Oc2ncc3nc(-c4cccs4)c(=O)n(Cc4cccs4)c3n2)cc1`, for which, in assay [2], the Potency is 3.16 µM (active).

Turning to `COc1cccc(Cn2c(=O)c(CCc3ccccc3)nc3cnc(OC)nc32)c1`, the Potency in assay [3] is 6.31 µM (active).

With `O=c1c(-c2cccs2)nc2cnc(Oc3cccc(Cl)c3)nc2n1C[C@H]1CCCO1`, the Potency in assay [3] and in assay [2] was 3.16 µM (active) throughout.

On to `CN(C)c1ncc2nc(-c3ccc(Cl)cc3)c(=O)n(C3CC3)c2n1`, for which, in assay [2], the Potency was 2.51 µM (active).

Consider `CCNc1ncc2nc(-c3ccccc3)c(=O)n(Cc3ccc(F)cc3)c2n1`, for which, in assay [3], the Potency result was “inactive”.

Consider `COCCn1c(=O)c(-c2cccs2)nc2cnc(Oc3cccc(Cl)c3)nc21`, for which, in assay [2], the Potency is 3.16 µM (active).

Regarding `Clc1ccccc1-c1nc(NCCN2CCOCC2)c2ccccc2n1`, in assay [2], the Potency is 3.16 µM (active).

On to `CCNc1ncc2nc(-c3cc(F)cc(F)c3)c(=O)n(-c3ccc(OC)cc3)c2n1`, for which the Potency in [2] is 0.398 µM (active).

As to `COc1cc(/C=C/C(=O)/C=C(O)/C=C/c2ccc(O)c(OC)c2)ccc1O`, the result in [4] was inactive. Besides, the Potency entry in the assay with ATS189, in the assay with CP185, with CP201, in the assay with CP238, in the assay with CP305 and in the assay on CP335 was “inactive” in each case. Further, the Potency entry in the assay on DFO2036, with HB3, with PC49, in the assay on TAB109 and with TAB113 was “inactive” throughout.

Regarding `COc1cc2ccc(=O)oc2cc1O`, the Potency result in [3], in assay [5] and in assay [1] was “inactive” each time.

For `NC(Cc1ccc(O)c(O)c1)C(=O)O` (stereo unspecified), the Potency result in assay [6] was “inactive”.

As to `COc1ccc2[nH]cc(CCNc3ncnc4ccc(-c5ccc6c(c5)OCO6)cc34)c2c1`, the Potency in assay [3] was 0.126 µM (active); in assay [5], 2.51 µM (active); in assay [1], 1.58 µM (active); in assay [7] it was 0.316 µM (active); in [8] it was 0.282 µM (active).

As to `C=CCc1ccc(OC(=O)c2ccccc2)c(OC)c1`, the activity change, negative = inhibition in assay [9] is -3.32% [at 30.8 µM].

With `Cc1cc(C)c(S(=O)(=O)Nc2ccccc2C(F)(F)F)c(C)c1`, the Potency in [5] is 6.31 µM (active).

With `CC(C)CN1CCCC2(CCN(C(=O)c3ccco3)CC2)C1`, in assay [3], the Potency entry is “inactive”.

Take `COc1cccc(-c2cc(NCCc3c[nH]c4ccc(OC)cc34)ncn2)c1`: the Potency was 0.501 µM (active) in [1], 4.47 µM (active) in [7] and 12.6 µM (active) in assay [8].

`CCCCCCCNS(=O)(=O)c1cccc2c(Cl)cccc12`: the Potency in assay [1] was 0.126 µM (active).

With `O=c1ccc2cc(O)c(O)cc2o1`, the Potency in assay [2] was 10 µM (active).

`Cc1ccccc1-c1ccc2ncnc(N(C)C)c2c1`: the Potency was 7.94 µM (active) in [1], 15.8 µM (active) in assay [7] and 28.2 µM (active) in [8].

In the case of `CN(Cc1ccco1)c1ncnc2ccc(-c3ccc4c(c3)OCO4)cc12`, the Potency in assay [5] was 1.58 µM (active); in [1] it was 0.631 µM (active). Besides, in assay [9], the call was inactive.

As to `COc1ccc2[nH]cc(CCNc3nc(-c4ccc(C(=O)N(C)C)cc4)nc4ccccc34)c2c1`, the Potency in [1] is 3.16 µM (active).

On to `COC(=O)c1c(C)cc(OC(=O)c2c(C)cc(O)c(C=O)c2O)c(C)c1O`, for which, in assay [6], the Potency result is “inactive”.

For the compound `COc1cc2c(cc1OC)C(=O)Cc1ccc3c(c1CN(C)CC2)OCO3`, in assay [3], the Potency result was “inactive”. The Potency was 0.0251 µM (active) in assay [5] and 10 µM (active) in assay [1].

Regarding `CC[C@@]12CCCN3CCc4c(n(c5ccccc45)[C@](O)(C(=O)OC)C1)[C@H]32`, the Potency result in assay [3] and in [1] was “inactive” throughout. For the same compound, in assay [5], the Potency was 0.251 µM (active).

As for `CCCCCC/C=C\CCCCCCCc1cccc(O)c1C(=O)O`, in assay [6], the Potency entry was “inactive”.

On to `N[C@@H](C(=O)O)c1ccc(O)c(C(=O)O)c1`, for which the Potency result in assay [3] is “inactive”.

`COc1ccc2[nH]cc(CCNc3ncnc4ccc(-c5ccccc5C#N)cc34)c2c1`: the Potency is 0.316 µM (active) in assay [3], 7.94 µM (active) in [5] and 2 µM (active) in [1].

`COc1ccccc1CNc1ncnc2ccc(-c3ccccc3C#N)cc12`: the Potency was 7.94 µM (active) in assay [1], 6.31 µM (active) in assay [7] and 7.94 µM (active) in assay [8].

`COc1ccc(-c2cc(=O)c3c(OC)c(OC)c(OC)c(OC)c3o2)cc1`: the activity change, negative = inhibition in assay [9] was -8.95% [at 30.8 µM].

For `COc1c(-c2ccc(O)c(O)c2)oc2cc(O)cc(O)c2c1=O`, the Potency entry in assay [3], in assay [5] and in assay [1] was “inactive” throughout. The call in assay [9] was inactive.

Take `COc1ccccc1CNc1ncnc2ccc(-c3cccnc3)cc12`: in assay [5], the Potency was 5.01 µM (active).

Take `Cc1ccccc1-c1ccc2ncnc(N(C)Cc3ccco3)c2c1`: the Potency in assay [7] was 14.1 µM (active).

Consider `COc1cccc(-c2nc(Nc3ccncc3)c3ccccc3n2)c1`, for which the Potency in assay [1] was 3.16 µM (active).

Regarding `COc1cccc(-c2cncnc2NCc2ccc(OC)cc2OC)c1`, the Potency in [5] was 7.94 µM (active); in assay [1], 1.26 µM (active).

Regarding `Cc1cc(/C=C\c2ccc3cc(N(C)C)ccc3[n+]2C)c(C)n1-c1ccccc1`, the compound was called inactive in [4]. Moreover, the Potency is 3.16 µM (active) with ATS189; 1.58 µM (active) in the assay on CP185; 3.22 µM (active) with CP201; 1.58 µM (active) in the assay with CP238; 2.56 µM (active) with CP305; 0.572 µM (active) with CP335. Besides, the Potency is 1.78 µM (active) with DFO2036; 2.82 µM (active) in the assay on HB3; 3.16 µM (active) in the assay on PC49; 1.41 µM (active) in the assay on TAB109; 1.78 µM (active) with TAB113.

As for `CN1CCN(c2ncncc2-c2ccc(N(C)C)cc2)CC1`, the activity change, negative = inhibition in [3] is 36.5% [at 2.29 µM]. Also, the Potency entry in assay [7] and in assay [8] was “inactive” in each case.
